Screens: PubChem BioAssay, ICCB-Longwood Screening Facility, Harvard Medical School
Compounds with a hit are over-represented: about 0.68% of the library has one in this group of screens.
Mtb hypoxia inh = inhibitors of hypoxia-regulated fluorescent reporter in Mycobacterium tuberculosis; M. tuberculosis hypoxia-regulated fluorescent reporter, fluorescence; AID 1159583; fluorescence inhibition, % (concentration not given with the values); 300,000 compounds, 0.1% hits; in the data active = fluorescence inhibition mostly above about 23%, no sharp cut-off; inactive = mostly below about 17%
ugtP null kill = compounds lethal to S. aureus RN4220 ugtP deletion mutant | OD600 growth, 16 h | growth inhibition, % (no concentration beside the values) | 330,000 compounds, 0.54% hits | AID 1259309; in the data active = growth inhibition above about 68%
RN4220 kill = S. aureus RN4220 growth inhibition. 330,000 compounds, 0.33% hits. OD600, 16 h. inhibition, % (test concentration not listed); in the data active = inhibition above about 85%
Large screens that a line does not name were inactive; ! = not confirmed by another sample.

Cn1c(=O)c(C(=O)NNC(=O)c2ccccc2F)c(O)c2ccccc21	none
Cc1[nH]n2c(=O)cc(-c3ccc([N+](=O)[O-])cc3)nc2c1-c1ccccc1	RN4220 kill 86.4 (not shown: Mtb hypoxia inh)
COC(=O)C1=C(c2ccc(F)cc2OCc2ccccc2)CC2CCC1N2C(=O)NCc1ccc(Cl)cc1 (stereo not given)	none
CC(C)C(=O)Nc1ccc(N2CCN(C(=O)c3cccs3)CC2)cc1	none
O=C(O)CCN1C(=O)/C(=C\c2ccc(-c3nc4ccccc4s3)o2)SC1=S	ugtP null kill 101, RN4220 kill 109 (no result: Mtb hypoxia inh)
O=C(O)CCCCCN1C(=O)/C(=C/c2cn(-c3ccccc3)nc2-c2cccs2)SC1=S	none
CC(=O)Nc1ccc(S(=O)(=O)Oc2cccc(C=N/N=C3/NC(=O)C(CC(=O)O)S3)c2)cc1 (stereo not given)	none
CN(C)CCOc1ncnc2c1oc1ccccc12	none
Cc1ccc(Cn2ccc(=O)c(Cc3c(Cl)cccc3Cl)c2C)cc1	ugtP null kill 101, RN4220 kill 100
C#Cc1ccc(C2C=C(C(=O)N3CCN(Cc4ccccc4)CC3)OC(OCc3ccc(CO)cc3)C2)cc1 (stereo not given)	none
CCn1cc(C(=O)O)c(=O)c2cnc(N3CCN(C(=S)Nc4ccccc4)CC3)nc21	none
Cc1[nH]n2c(=O)cc(C(C)C)nc2c1-c1ccccc1	none
N#CC1(Nc2cccc(Br)c2)C(=O)Nc2ccccc21 (stereo not given)	none
CCCOc1c(Br)cc(C=NO)cc1OC	ugtP null kill 86 (no result: Mtb hypoxia inh)
C#CCNC(=O)C1=CC(c2csc3ccccc23)C(CCCO)C(OCC)O1 (stereo not given)	none
O=C(CN1CCCCC1)c1ccc(OC(F)F)cc1	none
O=S(=O)(Nc1cccnc1Cl)c1ccc(-c2ccccc2)cc1	RN4220 kill 89.2
COc1ccc(C2CC(=O)C=C(c3ccc(C)cc3)C2)cc1OC (stereo not given)	none
COc1ccccc1C1C(c2cccc(C)c2)=NN(c2ccccc2)C1C(=O)N1CCOC1=O (stereo not given)	none
COC(=O)[C@@]1(Cc2ccc(F)cc2)C2c3cc(C(=O)N4CCCC4)n(CCc4ccccn4)c3CC2CN1C(=O)c1ccccc1 (stereo not given in full)	none
CSc1ccc(CCNC(=O)c2ccc(CS(=O)Cc3ccc(Cl)cc3)o2)cc1 (stereo not given)	none
CCCc1cc(=O)n2[nH]c(C)c(-c3ccccc3)c2n1	none
Cc1ccc(-c2nn(-c3ccccc3)cc2CO)cc1	none
Cc1c(CCOC(=O)C2C3CC4CC(C3)CC2C4)sc[n+]1CC(=O)c1ccc(Br)cc1 (stereo not given)	RN4220 kill 92.4!
CC(=NNC(=S)Nc1ccc(C(C)C)cc1)c1ccc2c(c1)OCO2	none
CC(C)CC(=O)NC(=S)Nc1ccc(N2CCN(C(=O)c3cccs3)CC2)cc1	ugtP null kill 96 (not shown: Mtb hypoxia inh)
COc1ccc(/C=C/C(=O)c2c(O)ccc3c(C)cc(=O)oc23)cc1	ugtP null kill 89.1
COc1cc(C(=O)NCC(=O)NN=C(C)/C=C/c2ccccc2)cc(OC)c1OC	none
CC(=O)OCC1=C(C(=O)O)N2C(=O)C(NC(=O)CC(C)c3ccccc3)C2SC1 (stereo not given)	ugtP null kill 94.3, RN4220 kill 100.2 (not shown: Mtb hypoxia inh)
O=C1c2ccccc2-c2cccc(NS(=O)(=O)c3ccc(C(F)(F)F)cc3)c21	ugtP null kill 97.4, RN4220 kill 96.7
COc1cc(C=NO)cc(Br)c1OC	none
CC(=O)OCC1=C(C(=O)O)N2C(=O)[C@@H](NC(=O)Cc3cccs3)[C@H]2SC1	ugtP null kill 98.9, RN4220 kill 99.3 (no result: Mtb hypoxia inh)
CCN(CC)CCCNc1nc2cc(OC)c(OC)cc2c2nc(-c3ccccc3)nn12	Mtb hypoxia inh 72
CCOc1ccc(CCNC(=O)c2ccc(CS(=O)Cc3ccccc3Cl)o2)cc1 (stereo not given)	none
Cc1cc(=O)[nH]c(NN=Cc2cn(CCC#N)nc2-c2ccccc2)n1	none
O=C(Oc1cccc2cccnc12)c1ccco1	none
N#Cc1ccc(COc2cccnc2[N+](=O)[O-])cc1	none
FC(F)(F)c1nc(SCc2ccc(Cl)cc2Cl)n[nH]1	ugtP null kill 82.8
CCOC(=O)C1=C(COC(=O)c2ccc(C)c(S(=O)(=O)N3CCOCC3)c2)NC(=O)NC1C (stereo not given)	none
Clc1ccc2c(c1)c1cc(Cl)ccc1n2CN1CCOCC1	ugtP null kill 84
COc1cc(C(=O)C(=O)c2ccc(O)c(OC)c2)ccc1O	none
Cc1cccc(C2C3C(=O)N(Cc4ccccc4)C(=O)C3[C@]3(C)C(=O)N(c4cccc(Cl)c4)C(=O)N23)c1 (stereo not given in full)	none
C=CC(C)N(Cc1ccc(OC)cc1)S(=O)(=O)N(Cc1ccccc1)C(C=C)C(C)C (stereo not given)	none
CN1C(=CC(=O)Nc2cccnc2)c2ccccc2CC1(C)C	none
O=C(Oc1ccc(Cl)c2cccnc12)c1ccco1	RN4220 kill 90.8
O=[N+]([O-])c1ncccc1OCc1ccc(-c2ccccc2)cc1	ugtP null kill 89
COC(=O)C1=C(c2cccc(OCc3ccccc3)c2)CC2CCC1N2C(=O)NCc1ccc([N+](=O)[O-])cc1 (stereo not given)	none
O=[N+]([O-])c1cc(C=NO)ccc1Oc1ccc(F)cc1	none
CCC1=NNc2cccc3c(OC)ccc1c23	Mtb hypoxia inh 60
COc1ccc(CCNC(=O)/C=C/c2ccc(S(=O)(=O)N3CCOCC3)cc2)cc1	none
COC(=O)C1=C(C(=O)OC)C2N(C)c3ccccc3[C@@]23CC(C(=O)OC)N=C3N1 (stereo not given in full)	none
N#C/C(=C(/O)c1ccc([N+](=O)[O-])o1)c1nc2ccccc2[nH]1	none
O=C(NN=Cc1cccc([N+](=O)[O-])c1)c1ccc(COc2ccccc2-c2ccccc2)cc1	none
COc1ccc(/C=C2/SC(=S)N(CCC(=O)O)C2=O)cc1	none
CC(C)=CCc1c2c(c3occ(-c4ccc(O)cc4)c(=O)c3c1O)C=CC(C)(C)O2	ugtP null kill 100, RN4220 kill 99 (no result: Mtb hypoxia inh)
CC1CCCC(C)N1C(=O)c1cccc2c1-c1ccccc1C2=NO (stereo not given)	none (no result: Mtb hypoxia inh)
Oc1c(Cl)cc(Cl)cc1C=NNc1ncc(Br)cn1	none
CCSc1nc(C2CC2)cc(-c2ccco2)c1C#N	none (no result: Mtb hypoxia inh)
COc1cc(C(=O)NN=Cc2ccc3c(c2)c2ccccc2n3C)ccc1O	ugtP null kill 86, RN4220 kill 91
Oc1ccc(Nc2nc(-c3ccccc3)nc3ccccc23)cc1	none
Cc1ccc(Cn2ccc(=O)c(OCc3ccccc3)c2C)cc1	none (not shown: Mtb hypoxia inh)
Cc1ccc(C(C)C)c(OCc2nn(CC(=O)c3ccc(OC(F)F)cc3)c3[n+]2CCCCC3)c1	ugtP null kill 95.3, RN4220 kill 100.5 (not shown: Mtb hypoxia inh)
O=C(c1ccc(-n2c(SCc3cccc(F)c3)nc3ccccc3c2=O)cc1)N1CCOCC1	none
COc1cc(C=NNC(=O)CCn2c3ccccc3c3ccccc32)ccc1O	none
O=C(O)C1CCN(S(=O)(=O)c2ccc3c(c2)OCCCO3)CC1	none
Cn1c(O)c(C=NNC(=O)c2cc3ccccc3cc2O)c2ccccc21	ugtP null kill 93
C#CCOCCOCCOCCNc1nc(N2CCN(C(=O)C(CCCCN)n3cc(C(N)CC(C)C)nn3)CC2)nc(N2CCN(C(=O)C(C(C)CC)n3cc(C(N)Cc4ccc(O)cc4)nn3)CC2)n1 (stereo not given)	none
O=C(COC(=O)COc1ccccc1)NC1CCCC1	none
C=CCC(CC(=O)OC(C)(C)C)C(=O)OCC1CCCN1C(=O)C(CC=C)CC(=O)NC(CO)Cc1ccccc1 (stereo not given)	none
CC(C)CC(NC(=O)c1nc[nH]c1C(=O)NC1CCN(C(=O)OC(C)(C)C)CC1)C(=O)OCc1ccccc1 (stereo not given)	none
